From PMC9838217, “Structure of SALL4 zinc finger domain reveals link between AT-rich DNA binding and Okihiro syndrome” come the findings set out here.

Where a chain is given by its changes, count along the chain named.

In one experiment the target is T1, SALL4 ZFC4 WT (HT-SELEX) (Mus musculus, UniProt Q8BX22 870-940).
T1 sequence: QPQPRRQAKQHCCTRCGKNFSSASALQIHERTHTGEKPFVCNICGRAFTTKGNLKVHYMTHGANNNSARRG
Kind of experiment: HT-SELEX; high values mean tight binding. To be noted: protein: recombinant; vector His6-GST; dsDNA, one strand shown. The gist of the method: (§1)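 Residues 870–940 of mouse SALL4, forming zinc finger cluster 4, were expressed recombinantly, purified, and 1 µg was incubated with library DNA (1.5 µg first cycle, 200 ng later) in 100 µl of 10 mM Tris–HCl pH 7.5, 50 mM NaCl, poly(dI-dC) and DTT for 10 min at room temperature. Washed Ni2+ bead-captured complexes were PCR-amplified and reselected for up to 6 cycles in triplicate, and the products were sequenced on MiSeq and scanned for 6-mers. Binding signal is the fold change in each canonical k-mer's read fraction compared with the initial random library.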
In the case of CCATCA, the binding signal turned out to be 0.823 ± 0.0184 fold-change vs cycle 0.

In the case of ACCGGT, the binding signal turned out to be 0.368 ± 0.0353 fold-change vs cycle 0.

For ATCTAG, the binding signal was 1.35 ± 0.0842 fold-change vs cycle 0.

Turning to TCCGGA, the binding signal came to 0.375 ± 0.0195 fold-change vs cycle 0.

On to ATAGAT, for which the binding signal was determined as 2.3 ± 0.159 fold-change vs cycle 0.

ATGACA: the binding signal stood at 1.36 ± 0.0915 fold-change vs cycle 0.

Take CCTTGA: the binding signal amounted to 0.879 ± 0.0172 fold-change vs cycle 0.

As for ATTGGG, the binding signal is 0.725 ± 0.0369 fold-change vs cycle 0.

Consider CTCCAA, for which the binding signal was determined as 0.746 ± 0.0518 fold-change vs cycle 0.

In the case of ATCCAT, the binding signal came out at 1.62 ± 0.0994 fold-change vs cycle 0.

In the case of AGATGA, the binding signal was 1.49 ± 0.0331 fold-change vs cycle 0.

CCTCTA: the binding signal stood at 0.817 ± 0.034 fold-change vs cycle 0.

With ATCTAC, the binding signal amounted to 1.31 ± 0.0255 fold-change vs cycle 0.

As for CCTCAC, the binding signal stood at 0.47 ± 0.0318 fold-change vs cycle 0.

As to CGTGGA, the binding signal is 0.351 ± 0.0215 fold-change vs cycle 0.

Regarding AAAGGA, the binding signal is 1.36 ± 0.0473 fold-change vs cycle 0.

As for CAAACC, the binding signal was found to be 0.669 ± 0.0487 fold-change vs cycle 0.

With GACCAA, the binding signal is 0.62 ± 0.021 fold-change vs cycle 0.

For the sequence GCTAAC, the binding signal amounted to 0.704 ± 0.0424 fold-change vs cycle 0.

On to GAAAGA, for which the binding signal amounted to 1.32 ± 0.0648 fold-change vs cycle 0.

For TAACTA, the binding signal was 2.23 ± 0.0839 fold-change vs cycle 0.

On to AGCAGG, for which the binding signal was determined as 0.42 ± 0.0145 fold-change vs cycle 0.

In the case of AATATC, the binding signal turned out to be 2.49 ± 0.203 fold-change vs cycle 0.

As for CCTTCA, the binding signal came out at 0.899 ± 0.0192 fold-change vs cycle 0.

Take GAGAGC: the binding signal stood at 0.363 ± 0.00861 fold-change vs cycle 0.

For ACCTAT, the binding signal was 1.37 ± 0.0376 fold-change vs cycle 0.

Take ACACAT: the binding signal amounted to 1.25 ± 0.0206 fold-change vs cycle 0.

Take GCAGTA: the binding signal was 0.609 ± 0.0122 fold-change vs cycle 0.

CATTTA: the binding signal was found to be 1.86 ± 0.0709 fold-change vs cycle 0.

Regarding GTCAGA, the binding signal is 0.728 ± 0.0316 fold-change vs cycle 0.

AACTTC: the binding signal stood at 1.37 ± 0.0514 fold-change vs cycle 0.

Take CCCTTC: the binding signal was 0.486 ± 0.0255 fold-change vs cycle 0.

CTTAGA: the binding signal was 1.28 ± 0.0284 fold-change vs cycle 0.

As to ACATGG, the binding signal turned out to be 0.798 ± 0.0238 fold-change vs cycle 0.

AGGGCA: the binding signal is 0.305 ± 0.031 fold-change vs cycle 0.

On to GTTAGA, for which the binding signal stood at 1.3 ± 0.0316 fold-change vs cycle 0.

Consider CTACTA, for which the binding signal was found to be 1.31 ± 0.0478 fold-change vs cycle 0.

On to CAATTG, for which the binding signal worked out at 1.09 ± 0.0289 fold-change vs cycle 0.

As for GTGGAA, the binding signal is 0.745 ± 0.0414 fold-change vs cycle 0.

As for TGGGAA, the binding signal was 0.795 ± 0.0577 fold-change vs cycle 0.

A further experiment concerns the target T2, SALL4 ZFC4 R900W (HT-SELEX) (Mus musculus, UniProt Q8BX22 870-940, R900W).
T2 sequence: T1 sequence with R31W
Nature of the experiment: HT-SELEX; high values mean tight binding. Particulars: protein: recombinant; vector His6-GST; dsDNA, one strand shown. The gist of the method:
as §1
Take CCATCA: the binding signal is 0.957 ± 0.0265 fold-change vs cycle 0.

As to ACCGGT, the binding signal came to 0.438 ± 0.0164 fold-change vs cycle 0.

Turning to ATCTAG, the binding signal was 1.48 ± 0.0373 fold-change vs cycle 0.

On to TCCGGA, for which the binding signal was determined as 0.451 ± 0.0492 fold-change vs cycle 0.

Take ATAGAT: the binding signal worked out at 2.05 ± 0.124 fold-change vs cycle 0.

ATGACA: the binding signal came to 1.41 ± 0.0578 fold-change vs cycle 0.

Turning to CCTTGA, the binding signal was found to be 1.041 ± 0.00922 fold-change vs cycle 0.

Regarding ATTGGG, the binding signal stood at 0.818 ± 0.0162 fold-change vs cycle 0.

For the sequence CTCCAA, the binding signal was 0.878 ± 0.04 fold-change vs cycle 0.

Consider ATCCAT, for which the binding signal was determined as 1.54 ± 0.0869 fold-change vs cycle 0.

In the case of AGATGA, the binding signal is 1.6 ± 0.074 fold-change vs cycle 0.

With CCTCTA, the binding signal came to 0.915 ± 0.0455 fold-change vs cycle 0.

For ATCTAC, the binding signal worked out at 1.41 ± 0.0427 fold-change vs cycle 0.

Take CCTCAC: the binding signal was 0.561 ± 0.0275 fold-change vs cycle 0.

Consider CGTGGA, for which the binding signal turned out to be 0.435 ± 0.0211 fold-change vs cycle 0.

Take AAAGGA: the binding signal is 1.57 ± 0.109 fold-change vs cycle 0.

Turning to CAAACC, the binding signal is 0.765 ± 0.014 fold-change vs cycle 0.

GACCAA: the binding signal came to 0.733 ± 0.0369 fold-change vs cycle 0.

Regarding GCTAAC, the binding signal stood at 0.792 ± 0.0586 fold-change vs cycle 0.

In the case of GAAAGA, the binding signal was 1.52 ± 0.0726 fold-change vs cycle 0.

In the case of TAACTA, the binding signal came out at 2.06 ± 0.126 fold-change vs cycle 0.

Turning to AGCAGG, the binding signal is 0.478 ± 0.0232 fold-change vs cycle 0.

For AATATC, the binding signal is 1.88 ± 0.0733 fold-change vs cycle 0.

For the sequence CCTTCA, the binding signal turned out to be 1.05 ± 0.0389 fold-change vs cycle 0.

In the case of GAGAGC, the binding signal was 0.422 ± 0.0138 fold-change vs cycle 0.

As to ACCTAT, the binding signal stood at 1.45 ± 0.0775 fold-change vs cycle 0.

For ACACAT, the binding signal stood at 1.33 ± 0.0439 fold-change vs cycle 0.

With GCAGTA, the binding signal was found to be 0.693 ± 0.0275 fold-change vs cycle 0.

CATTTA: the binding signal was found to be 1.83 ± 0.108 fold-change vs cycle 0.

Regarding GTCAGA, the binding signal was found to be 0.836 ± 0.0595 fold-change vs cycle 0.

Take AACTTC: the binding signal is 1.52 ± 0.0544 fold-change vs cycle 0.

Take CCCTTC: the binding signal is 0.614 ± 0.0191 fold-change vs cycle 0.

CTTAGA: the binding signal worked out at 1.45 ± 0.0641 fold-change vs cycle 0.

As for ACATGG, the binding signal is 0.918 ± 0.032 fold-change vs cycle 0.

With AGGGCA, the binding signal was 0.354 ± 0.00942 fold-change vs cycle 0.

For GTTAGA, the binding signal turned out to be 1.47 ± 0.0186 fold-change vs cycle 0.

Consider CTACTA, for which the binding signal amounted to 1.47 ± 0.0658 fold-change vs cycle 0.

As for CAATTG, the binding signal is 1.247 ± 0.0104 fold-change vs cycle 0.

Regarding GTGGAA, the binding signal was 0.83 ± 0.0233 fold-change vs cycle 0.

Consider TGGGAA, for which the binding signal turned out to be 0.859 ± 0.0429 fold-change vs cycle 0.

For another experiment, the target named is T3, SALL4 ZFC4 G921D (HT-SELEX) (Mus musculus, UniProt Q8BX22 870-940, G921D).
T3 sequence: T1 sequence with G52D
Kind of experiment: HT-SELEX; high values mean tight binding. To be noted: protein: recombinant; vector His6-GST; dsDNA, one strand shown. Summed up: as §1
CCATCA: the binding signal was found to be 0.949 ± 0.0116 fold-change vs cycle 0.

Regarding ACCGGT, the binding signal is 0.518 ± 0.0665 fold-change vs cycle 0.

Consider ATCTAG, for which the binding signal worked out at 1.41 ± 0.108 fold-change vs cycle 0.

Turning to TCCGGA, the binding signal worked out at 0.552 ± 0.107 fold-change vs cycle 0.

As to ATAGAT, the binding signal stood at 1.86 ± 0.167 fold-change vs cycle 0.

As for ATGACA, the binding signal is 1.39 ± 0.11 fold-change vs cycle 0.

CCTTGA: the binding signal is 1.05 ± 0.0247 fold-change vs cycle 0.

ATTGGG: the binding signal amounted to 0.856 ± 0.0353 fold-change vs cycle 0.

In the case of CTCCAA, the binding signal was 0.924 ± 0.0231 fold-change vs cycle 0.

Regarding ATCCAT, the binding signal was 1.44 ± 0.0984 fold-change vs cycle 0.

In the case of AGATGA, the binding signal is 1.46 ± 0.104 fold-change vs cycle 0.

On to CCTCTA, for which the binding signal amounted to 0.953 ± 0.0421 fold-change vs cycle 0.

As to ATCTAC, the binding signal was 1.38 ± 0.0966 fold-change vs cycle 0.

Regarding CCTCAC, the binding signal was determined as 0.658 ± 0.0448 fold-change vs cycle 0.

Consider CGTGGA, for which the binding signal was 0.54 ± 0.0631 fold-change vs cycle 0.

Consider AAAGGA, for which the binding signal worked out at 1.44 ± 0.105 fold-change vs cycle 0.

On to CAAACC, for which the binding signal is 0.864 ± 0.0462 fold-change vs cycle 0.

On to GACCAA, for which the binding signal was 0.845 ± 0.0391 fold-change vs cycle 0.

GCTAAC: the binding signal was determined as 0.89 ± 0.0355 fold-change vs cycle 0.

Consider GAAAGA, for which the binding signal is 1.36 ± 0.0863 fold-change vs cycle 0.

For the sequence TAACTA, the binding signal was determined as 1.82 ± 0.187 fold-change vs cycle 0.

AGCAGG: the binding signal turned out to be 0.561 ± 0.0608 fold-change vs cycle 0.

Turning to AATATC, the binding signal is 1.75 ± 0.14 fold-change vs cycle 0.

Take CCTTCA: the binding signal was 1.06 ± 0.0107 fold-change vs cycle 0.

GAGAGC: the binding signal was determined as 0.588 ± 0.0466 fold-change vs cycle 0.

In the case of ACCTAT, the binding signal is 1.43 ± 0.0809 fold-change vs cycle 0.

As to ACACAT, the binding signal stood at 1.32 ± 0.0216 fold-change vs cycle 0.

With GCAGTA, the binding signal is 0.766 ± 0.032 fold-change vs cycle 0.

As for CATTTA, the binding signal was 1.69 ± 0.163 fold-change vs cycle 0.

For the sequence GTCAGA, the binding signal worked out at 0.887 ± 0.0403 fold-change vs cycle 0.

As for AACTTC, the binding signal is 1.4 ± 0.0625 fold-change vs cycle 0.

Consider CCCTTC, for which the binding signal was 0.653 ± 0.0312 fold-change vs cycle 0.

Consider CTTAGA, for which the binding signal stood at 1.36 ± 0.0933 fold-change vs cycle 0.

Turning to ACATGG, the binding signal turned out to be 0.959 ± 0.0218 fold-change vs cycle 0.

With AGGGCA, the binding signal turned out to be 0.51 ± 0.0852 fold-change vs cycle 0.

For GTTAGA, the binding signal stood at 1.41 ± 0.0651 fold-change vs cycle 0.

As for CTACTA, the binding signal turned out to be 1.39 ± 0.0974 fold-change vs cycle 0.

Take CAATTG: the binding signal stood at 1.28 ± 0.0217 fold-change vs cycle 0.

As for GTGGAA, the binding signal was determined as 0.871 ± 0.012 fold-change vs cycle 0.

On to TGGGAA, for which the binding signal was 0.877 ± 0.0259 fold-change vs cycle 0.
